Measurements taken from PubChem BioAssay (NCI).
This is part of a sample that, as a whole, favours compounds with a hit. Of some 79,000 tested, about 15% had one in any assay. A number with no mark means an inactive call. Activity calls are given as the source filed them. No stated cut-off is given here; in the data, active means growth inhibition above about 70%; inactive means the rest.

Assay: NCI Yeast Anticancer Drug Screen. Data for the mlh1 strain (AID 171);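 further: 0% = growth of vehicle-treated control cultures of the same strain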
Conditions: S. cerevisiae mlh1 strain growth inhibition, stronger effect = higher value
Protocol: Growth inhibition of yeast strains with defined genetic alterations is measured as a screen for potential anti-cancer activity. Selected strains with alterations in DNA damage repair or cell cycle control were exposed to compounds and growth inhibition was measured relative to vehicle treated controls. The strain used in this assay is mlh1

| SMILES | growth inhibition (at 1.2 µM) | growth inhibition (at 3.7 µM) | growth inhibition (at 11.0 µM) | growth inhibition (at 33.0 µM) | growth inhibition (at 100.0 µM) |
| --- | --- | --- | --- | --- | --- |
| O=[N+]([O-])c1cc(S(=O)(=O)F)ccc1Cl | 15% | 19% | 29% | 95% (active) | 99% (active) |
| CCc1cccc(C(C)C)c1NC1=C([n+]2ccc(C)cc2)C(=O)c2ccccc2C1=O | -4% | -6% | -4% | 2% | 9% |
| CS(=O)(=O)OCCN(CCOS(C)(=O)=O)c1ccc(C=O)cc1 | 2% | 11% | 25% | 53% | 82% (active) |
| CC1(Cl)CC(C)(/C=C/Cl)C(Cl)CC1Cl (stereo not given) | 2% | 1% | 4% | 14% | 41% |
| COC(=O)C1=C(C(=O)OC)C2OC1c1cc3ccccc3cc12 | 19% | 35% | 85% (active) | 99% (active) | 99% (active) |
| OC(c1ccc(Br)cc1)C(Cl)(Cl)Cl (stereo not given) | -10% | -18% | -6% | 80% (active) | 97% (active) |
| S=C1NC2(CCCCC2)NC12CCCCC2 | -6% | -5% | 0% | 1% | -2% |
| CC1CCC2(NC1)OC1CC3C4CCC5CC(OC6OC(CO)C(OC7OC(CO)C(O)C(OC8OCC(O)C(O)C8O)C7OC7OC(CO)C(O)C(O)C7O)C(O)C6O)CCC5(C)C4CCC3(C)C1C2C (stereo not given) | -4% | -5% | -8% | -12% | 90% (active) |
